Shown is part of a subset that was picked to be rich in hits.
LmPK inh = blocks Leishmania mexicana pyruvate kinase activity; 290,000 compounds, 0.37% hits; Potency, µM (titrated, usually from 57.5 µM), for inactives: top-dose activity change, negative = inhibition, usual class: inhibitors; purified LmPK, Kinase-Glo ATP luminescence, 1 h; Q27686; AID 1721; further: potency means the concentration at half of the fitted maximal effect; on the % scale 0 is the no-effect control and ±100 the full control effect
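ATP generated from ADP (0.1 mM) and PEP (0.5 mM) by 0.1 nM LmPK over 1 h at room temperature (pH 7.2 imidazole buffer) was detected by coupled luciferase luminescence. Values were normalized to uninhibited and no-enzyme wells.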
Sm TGR inh = blocks Schistosoma mansoni thioredoxin glutathione reductase. Q962Y6. 360,000 compounds, 3% hits. Potency, µM (series often up to 114 µM), without a hit: top-dose activity change, negative = inhibition, actives largely listed as inhibitors. purified TGR, DTNB reduction, TNB absorbance 405 nm; further: potency means the concentration at half of the fitted maximal effect; on the % scale 0 is the no-effect control and ±100 the full control effect; nearly all actives have a fitted effect of over 60% in size
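First, TGR (20 nM dispensed) and NADPH were mixed with compound. Second, a 15 min room-temperature incubation followed. Third, further NADPH and then DTNB were added to start the reaction. Finally, TNB absorbance was monitored kinetically.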
Shiga inhibitor = inhibitors of Shiga toxin in Vero cells | AID 2315 | Vero cells, Shiga toxin protein synthesis inhibition reporter | 290,000 compounds, 9.2% hits | inhibition, % at 38.7 µM; in the data active means inhibition mostly above about 28%, no sharp cut-off; inactive means mostly below about 43%; further: 0% is about no effect
Cycloheximide cs = counter-screen for Shiga toxin inhibitors: cycloheximide protein synthesis inhibition; 300,000 compounds, 12% hits; AID 2314; max response, %; cell reporter, cycloheximide protein synthesis inhibition counterscreen; in the data active means max response mostly above about 13%, no sharp cut-off; inactive means mostly below about 14%; further: read at 38.3 µM for the half of the compounds with a filed dose; 0% is about no effect
Giardia FBPA inh = blocks Giardia fructose-bisphosphate aldolase activity; A8B2U2; purified Giardia FBPA; Potency, µM (series often up to 59.6 µM), for inactives: top-dose activity, negative = inhibition, actives largely listed as inhibitors; 290,000 compounds, 0.71% hits; AID 2451; further: potency means the concentration at half of the fitted maximal effect; on the % scale 0 is the no-effect control and ±100 the full control effect; nearly all actives have a fitted effect of over 55% in size
Target sequence (A8B2U2 whole entry, looked up): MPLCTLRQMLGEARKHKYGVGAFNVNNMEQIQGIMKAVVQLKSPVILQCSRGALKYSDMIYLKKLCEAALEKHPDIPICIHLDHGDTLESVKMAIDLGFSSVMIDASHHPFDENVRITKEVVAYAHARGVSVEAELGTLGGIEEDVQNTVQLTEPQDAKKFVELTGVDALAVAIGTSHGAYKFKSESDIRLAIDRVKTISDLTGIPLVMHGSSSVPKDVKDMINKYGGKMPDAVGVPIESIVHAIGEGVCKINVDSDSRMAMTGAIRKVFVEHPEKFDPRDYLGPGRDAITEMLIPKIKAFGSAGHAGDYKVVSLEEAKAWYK
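40 nM FBPA preincubated 10 min at RT with compound (up to 57.5 uM final), then substrate plus GAPDH/TPI/NAD/arsenate coupling and diaphorase/resazurin added. Fluorescence read after 20 min at RT, 525/598 nm.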
TbPYK inhibitor = inhibitors of Trypanosoma brucei pyruvate kinase; Potency, µM (doses to about 76.8 µM), for the others: at the highest dose activity, negative = inhibition, hits mostly inhibitors; Q57TT1; AID 624173; TbPYK enzyme, Kinase-Glo Plus ATP luminescence, 45 min; 410,000 compounds, 0.12% hits; further: potency means the concentration at half of the fitted maximal effect; on the % scale 0 is the no-effect control and ±100 the full control effect; nearly all actives have a fitted effect of over 50% in size
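Readout: single end-point luminescence (Kinase-Glo Plus, 10 min). Reaction conditions were TbPYK/substrate plus 130 uM ADP, 45 min at RT, pH 7.2 TEA buffer. No-enzyme wells served as controls, and data were normalized before concentration-response fitting.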
An asterisk follows results filed as active; ? = inconclusive; . = not tested or not shown; + = active, no number; ! = not active in a repeat; [ ] = dose if it differs, or a comment. Unless noted, the call rests on the fitted dose curve; in most records, active means well fitted curve in the direction sought with a large enough effect; inconclusive means small, poorly fitted or top-dose-only effect, or another doubt; inactive means no such curve, though single readings can be large; an effect the other way counts as inactive or inconclusive.

SMILES | LmPK inh | Sm TGR inh | Shiga inhibitor | Cycloheximide cs | Giardia FBPA inh | TbPYK inhibitor
CC(=O)c1cccc(NC(=O)Oc2ccccc2)c1 | 2% | -36% | -15 | 0 | 3% | 0%
Nc1nnc(SCC(=O)Nc2ccccc2)s1 | -1% | 1% | 8 | 10* | 0% | -3%
N#Cc1ccc(CSc2ccccn2)c(Cl)c1 | 0% | -14% | 117 | 25* | -5% | -5%
COc1ccc(C(=O)/C=C/Sc2nc3ccccc3o2)cc1 | -5% | 0.32µM* | 135* | 51* | -2% | 2%
CN(C(=O)c1cc(COc2ccc(F)cc2Cl)on1)C1CCCc2ccccc21 (centres undefined) | -3% | -3% | 6 | 1 | . | -2%
CNC(=O)C[C@H]1C(=O)N(c2ccccc2)C[C@@H]1C | . | . | . | . | . | 4%
N/C(=N\OC(=O)COc1ccc2ccccc2c1Br)c1cccnc1 | 0% | 2% | 103* | 16* | 0% | .
COc1cccc(NS(=O)(=O)c2ccc3[nH]cc(C(=O)N(C)C4CCCCC4)c(=O)c3c2)c1 | . | -6% | . | . | . | 3%
CCS(=O)(=O)Nc1ccc(-c2nc3cccnc3s2)cc1 | -27% | 8% | 73* | 41* | -2% | -10%
CCOc1ccc(NC(=O)n2ncc3c(C)cccc32)cc1 | -6% | 0% | 48* | 30* | -5% | -1%
CCN(CC)c1ccc(C(=O)NCc2ccc3c(c2)CCN3C(=O)c2ccc(F)cc2)cc1 | . | 3% | . | . | . | -8%
Cc1ccn(-c2cc(O)c(-n3ccc(C)n3)cc2O)n1 | -5% | -27% | 46 | 14* | -8% | -4%
COCCNC(=O)CS(=O)Cc1nc(-c2ccccc2C)oc1C (centres undefined) | 2% | 40µM* | 36 | -2 | 0% | -10%
O=C(Nc1ccc([N+](=O)[O-])cc1)N1CCc2ccccc2C1 | 1% | 1% | . | 38* | -3% | -2%
Fc1ccc(Nc2nc(SCc3cccc(F)c3)nc3ccccc23)cc1 | . | 9% | . | . | . | -2%
CS(=O)(=O)Nc1ccc(C2=NN(S(=O)(=O)c3ccc(F)cc3)C(c3ccco3)C2)cc1 (centres undefined) | -1% | 14µM* | -9 | 3 | -13% | -5%
COCCCn1nnnc1SCC(=O)Nc1nc2ccccc2s1 | 2% | -1% | -4 | 10 | . | 1%
CCC(NC(=O)c1cc(COc2ccc(OC)cc2Cl)on1)c1ccncc1 (centres undefined) | -11% | -20% | 63 | 64* | . | -2%
CC(C)(C)OC(=O)N1CCC(c2c(C(=O)NCc3cccc(Cl)c3)cnn2-c2ccc(F)cc2)CC1 | . | -5% | . | . | . | 0%
COc1cc(/C=C/c2nc3ccccc3c(=O)[nH]2)cc(Cl)c1O | 7% | -23% | 25 | -3 | -30% | 4%
Cc1ccc(C(O)(C(=O)NNc2ccc3ccccc3n2)c2ccc(C)cc2)cc1 | 4% | ? | -3 | 13*! | 17% | -5%
CC1CCC/C(=C\Nc2ccc(C(=O)O)c(O)c2)C1=O (centres undefined) | -11% | -6% | 82* | 38* | -23% | -12%
O=C(CSc1c2c(nc3cc(Cl)ccc13)CCCC2)NCc1ccco1 | -3% | 89µM* | 8 | 3 | -1% | -5%
CCOc1ccc(C(=O)NC(=S)Nc2cccnc2)cc1[N+](=O)[O-] | 2% | ? | 56 | 24 | -7% | -26%
O=C(CN1C(=O)c2ccccc2S1(=O)=O)NCCSCc1ccccc1Cl | -2% | -14% | 27 | 13* | 7% | 4%
O=C(NCCn1ccc2ccccc21)c1ccc(Cl)cc1 | . | -3% | . | . | . | 5%
C/C(=N/OCc1ccc(Br)cc1)c1ccccn1 | -9% | 11% | 60* | 26* | 1% | -10%
O=C(CSc1nc2c(c(=O)[nH]1)CCCC2)Nc1ccc(Br)cc1 | . | 6% | . | . | . | 2%
Cc1nonc1NC(=O)CSc1nc2c(C)cccc2cc1C#N | 2% | -8% | 68* | 41* | -5% | 5%

From PubChem BioAssay
